Test system: HepG2
Assay: GSK_TCMDC: Percent inhibition of human HepG2 cell line. Test compounds present at 10uM.
Type: functional

SMILES	Inhibition [%]
Nc1c2c(nc3ccc(C(=O)Nc4ccccc4)cc13)CCCC2	20
CCCOc1cccc(C(=O)N[C@@H](Cc2ccccc2)[C@H](O)CNCc2cccc(OC)c2)c1	14
COc1cc(NC(=O)Nc2cc(C)nc3ccccc23)cc(OC)c1	5
CN(C)Cc1cccc(-c2cc3c(-c4cnn(C)c4)c(Cl)cnc3[nH]2)c1	75
CN1CCN(Cc2c(O)ccc3c(=O)c(Oc4ccc(C(C)(C)C)cc4)c(C(F)(F)F)oc23)CC1	0
CC1CCC(NC(=O)c2nn(-c3ccc(Cl)cc3)c(=O)c3ccccc23)CC1 (stereo not drawn)	3
CCN(CC)CCN(Cc1ccc(-c2ccc(C(F)(F)F)cc2)cc1)C(=O)Cn1c(CCc2ccc(F)c(C#N)c2)nc(=O)c2ccccc21.O=C(O)C(O)C(O)C(=O)O	18
COc1ccc(CCNC(=O)c2cnc3c(c2)nc(-c2c[nH]c(-c4ccccc4)n2)n3CCc2c[nH]cn2)cc1	16
CC(=NO)C1=C(O)C(c2ccccc2)N(c2ccccc2)C1=O (stereo not drawn)	12
Cc1cc(O)c(CN(C)Cc2ccc3c(c2)OCO3)cc1C(C)C	9
C=CC(=O)Nc1ccc(Cl)cc1C(O)c1ccccc1 (stereo not drawn)	0
Cc1ccccc1C1CCN(C2CCC(NC(=O)/C=C/c3cc(F)ccc3F)CC2)CC1 (stereo not drawn)	47
c1ccc(Oc2ccc(Nc3ccnc(Nc4cccc(CNCCCN5CCOCC5)c4)n3)cc2)cc1	0
N#Cc1ccc2[nH]cc(C(=O)CCCCCN(Cc3ccccc3)Cc3ccccc3)c2c1	10
Cl.c1ccc2c(NCCCCCCCCNc3ccnc4ccccc34)ccnc2c1	57
COc1cc(Cc2cnc(N)nc2N)ccc1OCc1ccc(-c2ccccc2C#N)cc1	32
COc1cc(Nc2ccnc3cc(-c4nccs4)ccc23)ccc1OCCCc1nc2ccccc2[nH]1.Cl	100
Clc1ccc2nc(-c3cccnc3)[nH]c2c1	0
